KCNQ2 enhance – enhances the rat KCNQ2 potassium channel | O88943 | CHO-K1 KCNQ2, FluxOR thallium flux fluorescence; stronger effect = higher value | B-score at 10 µM | 0.54% of 310,000 active | AID 2239;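 active = fluorescence ratio B-score at least 3 SD of library B-scores, with initial fluorescence B-score within 3 of them, cut at about 5.3 in these data; same plate scores as AID 2156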;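 also: B-score of peak minus minimum over baseline fluorescence ratio after K+ and Tl+ stimulus; positive B-score means potentiation of KCNQ2 with more thallium influx and brighter signal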
KCNQ2 block – blocks the rat KCNQ2 potassium channel; CHO-K1 KCNQ2, FluxOR thallium flux, 20 min; stronger effect = lower value; B-score at 10 µM; 1.1% of 310,000 active;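 active = fluorescence ratio B-score at most minus 3 library SDs, with starting brightness B-score within 2 library SDs, cut at about -5.5 in these data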
KCNQ2 block conf – confirmation of rat KCNQ2 potassium channel inhibitors. 57% of 1,000 active. shares compounds with KCNQ2 block. KCNQ2-expressing cells, thallium flux, inhibition; stronger effect = lower value. AID 493025. activity change, negative = inhibition, % at 10 µM
KCNQ1 spec – selectivity of KCNQ2 inhibitors against human KCNQ1; AID 493026; 15% of 1,000 active; KCNQ1-expressing cells, FluxOR thallium flux fluorescence; stronger effect = lower value; shares compounds with KCNQ2 block; activity change, negative = inhibition, % at 10 µM;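 active = activity change at least 3 SD of negative controls below their mean in both duplicate wells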;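 also: CHO cells stably transfected with KCNQ1 and depolarized by potassium stimulus; peak minus minimum fluorescence over baseline after thallium addition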
Target sequence (P51787 whole entry, looked up): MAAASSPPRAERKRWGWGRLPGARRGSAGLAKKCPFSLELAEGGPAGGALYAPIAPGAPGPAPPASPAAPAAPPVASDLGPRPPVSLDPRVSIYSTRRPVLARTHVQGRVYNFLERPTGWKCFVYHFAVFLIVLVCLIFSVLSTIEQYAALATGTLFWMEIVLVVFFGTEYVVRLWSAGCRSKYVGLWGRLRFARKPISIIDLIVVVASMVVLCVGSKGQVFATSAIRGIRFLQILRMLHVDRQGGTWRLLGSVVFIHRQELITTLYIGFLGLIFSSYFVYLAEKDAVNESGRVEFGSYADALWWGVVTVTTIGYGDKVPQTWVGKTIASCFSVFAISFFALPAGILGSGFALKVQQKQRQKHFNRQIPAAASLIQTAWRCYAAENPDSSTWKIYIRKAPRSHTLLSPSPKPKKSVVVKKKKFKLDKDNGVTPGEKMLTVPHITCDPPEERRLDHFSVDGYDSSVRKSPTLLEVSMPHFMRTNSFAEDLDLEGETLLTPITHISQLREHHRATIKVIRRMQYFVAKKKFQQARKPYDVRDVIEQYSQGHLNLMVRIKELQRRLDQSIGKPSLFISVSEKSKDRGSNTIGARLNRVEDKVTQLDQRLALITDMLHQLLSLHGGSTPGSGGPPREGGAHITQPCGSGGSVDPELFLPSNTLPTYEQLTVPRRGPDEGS
CHO parental ctr – counter-screen for KCNQ2 inhibitors: effect in parental CHO cells. shares compounds with KCNQ2 block. AID 493029. 14% of 1,000 active. thallium flux counter-screen; stronger effect = lower value. activity change, % at 10 µM
KCNQ2 patch conf – confirmation of rat KCNQ2 potassium channel inhibitors. calls only at 10 µM. shares compounds with KCNQ2 block. KCNQ2-expressing cells, automated patch clamp current. AID 588531. 49% of 550 active
Numbers stand for hits; n = inactive; x = no result given; + = active, no number. Hits are enriched below; roughly 1.6% of the tested compounds scored in any of these assays. Unless noted, no rule for the calls is given here.

SMILES	KCNQ2 enhance	KCNQ2 block	KCNQ2 block conf	KCNQ1 spec	CHO parental ctr	others
Cc1ccc(NC(=O)C2CCCN(S(=O)(=O)c3cccnc3)C2)cc1C (configuration not stated)	n	n	x	x	x
O=C(Nc1ccccc1F)Nc1ccccc1F	n	n	x	x	x
O=C(CCSc1ccc(Cl)c(Cl)c1)NC12CC3CC(CC(C3)C1)C2	n	-11	n	n	n
Cc1cc(C(c2ccc(C)o2)c2ccc(C)o2)c(O)c([N+](=O)[O-])c1	n	-8.9	n	n	n
Cc1ccc(S(=O)(=O)N2CCCN(S(=O)(=O)c3ccc(C)cc3)CC2)cc1	n	n	x	x	x
CC(/C=N/Nc1nc(N2CCCCC2)nc(N2CCCCC2)n1)=C\c1ccccc1	n	-8.2	-34%	-34%	-26%	KCNQ2 patch conf=n
CC(C)N(Cc1ccccc1)C(=O)CCc1ccccc1	x	n	x	x	x
CCOC(=O)c1ccc(N2CCCCC2)c(NS(=O)(=O)c2ccc(C)cc2)c1	n	-7.3	x	x	x
CN1/C(=C\C(=S)NC(=O)c2cccc(Br)c2)C(C)(C)c2ccccc21	n	-7.8	-22%	n	n	KCNQ2 patch conf=+
O=C(NC1CCC(C(=O)O)CC1)OCc1ccccc1 (configuration not stated)	n	n	x	x	x
COc1ccc(OC)c(S(=O)(=O)NCCCc2ccccc2)c1	x	n	x	x	x
COc1cccc(/C=C/C(=O)NNC(=O)c2ccncc2)c1	n	n	x	x	x
Cc1ccc(-c2nc3ccccc3s2)cc1NC(=S)NC(=O)c1cccc2ccccc12	n	n	x	x	x
O=C(CN(C(=O)c1csnn1)c1ccc2c(c1)OCCO2)NCc1ccccc1	n	n	x	x	x
C(=N\Nc1nc(N2CCCCC2)nc(N2CCCCC2)n1)/c1c[nH]c2ccccc12	n	-9.3	-36%	n	n	KCNQ2 patch conf=+
C=C1SC(Nc2c(C)cc(C)cc2C)=NC12CCCCC2	n	-7.62	-27.5%	n	n	KCNQ2 patch conf=n
COC(=O)C1C2CCC(C2)C1C(=O)OCC(=O)c1ccccc1 (configuration not stated)	x	n	x	x	x
Cc1cc(C)c(C(=O)COC(=O)C2CCN(c3ccc(C(F)(F)F)cn3)CC2)cc1C	n	-10.1	n	n	n
CC1CN(S(=O)(=O)c2cc(C(=O)N(CCc3ccccc3)Cc3ccccc3)ccc2Cl)CC(C)O1 (configuration not stated)	n	-7.2	n	n	n
CCC1(C(=O)c2ccccc2)C2c3cc(Br)ccc3OC(=O)C21C(=O)N1CCOCC1 (configuration not stated)	n	-9.72	n	n	n
Cc1ccc(SCCNC(=S)Nc2cc(C)cc(C)c2)cc1	x	n	x	x	x
CSc1nc(Cl)c(Cc2ccc(OCC(C)C)cc2)c(N2CCOCC2)n1	n	-6.81	-24.0%	n	n	KCNQ2 patch conf=n
CCCc1c(C(=O)N/N=C/c2cccc(OCc3ccc(F)cc3)c2)nnn1-c1nonc1N	x	n	x	x	x
CCn1cc(C(=O)N[C@@H](CCSC)C(=O)NCCOC)c(=O)c2cc3c(cc21)OCO3	x	n	x	x	x
CCOc1ccc(-c2cc(C(=O)Nc3ccc4c(c3)OCCO4)c3ccccc3n2)cc1	n	-9.1	n	n	n
SMILES	KCNQ2 enhance	KCNQ2 block	KCNQ2 block conf	KCNQ1 spec	CHO parental ctr	others
Cc1ccc(C(=O)Oc2oc(-c3ccco3)nc2C=Nc2ccc(Cl)cc2)cc1	n	n	x	x	x
O=C(O)c1ccc(NS(=O)(=O)c2ccc(NC(=O)c3ccccc3Cl)cc2)cc1	x	n	x	x	x
Cc1cc(OCC(=O)Nc2nccs2)c2c(C)cc(=O)oc2c1	x	n	x	x	x
COc1ccc(N(CC(=O)N/N=C/c2cc3ccc(OC)cc3nc2Cl)S(=O)(=O)c2ccccc2)cc1	x	n	x	x	x
Cc1cccc(C2Nc3cccc4cccc(c34)N2)c1	x	n	x	x	x
COC(=O)c1ccc(NC(=O)CN(C)S(=O)(=O)c2ccc(OC)c(C)c2)cc1	n	n	x	x	x
Cc1cc(C)n(-c2nc3ccccc3nc2N2CCN(S(=O)(=O)c3ccc(F)c(C)c3)CC2)n1	x	n	x	x	x
CN(NS(=O)(=O)c1ccc(F)cc1)c1ncc(C(F)(F)F)cc1Cl	n	n	x	x	x
Cc1ccc(O)c(C(=O)c2cnc3c(c2)COc2ccc(C)cc2-3)c1	n	-6.81	n	n	n
CN(C)C(C(=O)Nc1cc(Cl)cc(Cl)c1)c1ccccc1 (configuration not stated)	n	-8.27	-29.0%	n	n	KCNQ2 patch conf=+
Cn1c(CNC(=O)c2ccccc2F)cc2ccccc21	x	n	x	x	x
CCCCOC(=O)C[N+](C)(C)CCOC1CC2CCC1(C)C2(C)C (configuration not stated)	x	n	x	x	x
Cc1csc2nc(CNC(=O)C3CCCCC3)cn12	n	-8.79	n	n	n
Cc1csc2nc(CSc3ccc(Cl)cc3)cn12	n	-11	-38%	-43%	-35%	KCNQ2 patch conf=+
CCN(CC)c1nc2c(c(=O)n(C)c(=O)n2C)n1CCCc1ccccc1	x	n	x	x	x
CC(OC(=O)c1nc(-c2ccccc2)n(-c2ccccc2)n1)C(=O)Nc1cc(Cl)cc(Cl)c1 (configuration not stated)	n	-6.86	n	n	n
CC1(C)OC(=O)N(c2ccccc2)C12C=Cc1cc(Br)ccc1O2 (configuration not stated)	x	n	x	x	x
O=C(COc1ccc(S(=O)(=O)N2CCOCC2)cc1)Nc1ccc2c(c1)OCCO2	n	n	x	x	x
O=S(=O)(c1ccc2oc(=S)[nH]c2c1)N1CCCCC1	x	n	x	x	x
Cc1cc[n+](CC(=O)Nc2nc3ccccc3s2)cc1	x	n	x	x	x
Cc1ccc(-c2nn(-c3ccccc3)cc2CN(Cc2ccccc2)C(=O)c2ccco2)o1	n	-15.1	-47.0%	-48.5%	-49.5%	KCNQ2 patch conf=n
O=C(CCN1CCCCC1)NNC(=S)NC(=O)c1ccc(Br)cc1	x	n	x	x	x
O=C(COC(=O)c1cc(-c2cccs2)nn1-c1ccccc1)Nc1ccc(F)c([N+](=O)[O-])c1	x	n	x	x	x
O=C(CN(c1ccc(Cl)c(Cl)c1)S(=O)(=O)c1ccccc1)N1CCc2ccccc2C1	n	-9.36	-33.0%	n	n	KCNQ2 patch conf=+
CC(=O)Nc1ccc(C(=O)NN2C(=O)NC3(CCCCC3)C2=O)cc1	n	n	x	x	x
C=CCn1c(=O)c(C(=O)Nc2ccc(C)cn2)c(O)c2ccccc21	x	n	x	x	x
O=C(COC(=O)C1(c2ccc(Cl)cc2)CCCC1)Nc1ncc(C(F)(F)F)cc1Cl	x	n	x	x	x
CCOC(=O)CNc1c(-c2ccc(OC)cc2)nc2ccc(Cl)cn12	n	-8.94	-28.0%	n	n	KCNQ2 patch conf=+
CCCC[C@@H]1C[C@H]1[C@@H](NC(=O)c1ccco1)c1ccccc1C(F)(F)F	x	n	x	x	x

Assay outcomes: PubChem BioAssay, Johns Hopkins Ion Channel Center
